Results from PubChem BioAssay AID1159580 (chemical genetic matrix, 2015).
Out of some 5,500 compounds screened, about 2,000 (36%) were called active. About 18% were inconclusive and are not listed. Cut-off read from the data, not from the text of the source: active = normalized growth mostly below about 0.91 (no sharp cut-off); inconclusive = no clear call, values can overlap the other calls; inactive = mostly above about 0.92. The list shows a part of the results.

Assay: chemical genetic growth profiling, strain panel (AID 1159580);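 note: tested at 20 µM; growth read once vehicle control cultures reached saturation at 30 °C; 1 = growth at the plate median or of vehicle wells; lower values mean less growth of the strain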
Details: growth OD

Measured: normalized growth

CCCCCC(O)C1C(=O)OC(C)C(O)/C=C/C=C/C=C/C=C/C=C(\C)C(O)CC(O)CC(O)CC(O)CC(O)CC(O)CC1O (configuration not stated)
inactive: S. cerevisiae deletion strains, locus YJR075W, strain HOC1, active compounds read low 0.994 | S. cerevisiae deletion strains, locus YKL009W, strain mrt4, active compounds read low 0.999 | S. cerevisiae deletion strains, locus YKL068W, active compounds read low 1.03 | S. cerevisiae deletion strains, locus YKL085W, strain MDH1 (second series), active compounds read low 0.975 | S. cerevisiae deletion strains, locus YKL085W, strain MDH1, active compounds read low 0.975 | S. cerevisiae deletion strains, locus YKL160W, strain elf1, active compounds read low 1.01 | S. cerevisiae deletion strains, locus YKL190W, strain CNB1, active compounds read low 1.01 | S. cerevisiae deletion strains, locus YKR001C, strain vps1, active compounds read low 1.03 | S. cerevisiae deletion strains, locus YKR026C, strain gcn3, active compounds read low 0.966 | S. cerevisiae deletion strains, locus YKR091W, strain srl3, active compounds read low 0.995 | S. cerevisiae deletion strains, locus YLL001W, strain dnm1, active compounds read low 1.01 | S. cerevisiae deletion strains, locus YLL026W, active compounds read low 0.982 | S. cerevisiae deletion strains, locus YLL041C, strain sdh2, active compounds read low 0.994 | S. cerevisiae deletion strains, locus YLR027C, strain aat2, active compounds read low 0.983 | S. cerevisiae deletion strains, locus YLR039C, strain RIC1, active compounds read low 1.08 | S. cerevisiae deletion strains, locus YLR058C, strain SHM2, active compounds read low 1.01 | S. cerevisiae deletion strains, locus YLR102C, strain apc9, active compounds read low 1.02 | S. cerevisiae deletion strains, locus YLR113W, strain HOG1, active compounds read low 0.951 | S. cerevisiae deletion strains, locus YLR221C, strain rsa3, active compounds read low 1 | S. cerevisiae deletion strains, locus YLR258W, strain gsy2, active compounds read low 0.991 | S. cerevisiae deletion strains, locus YLR262C, strain YPT6 (second series), active compounds read low 0.997 | S. cerevisiae deletion strains, locus YLR262C, strain YPT6, active compounds read low 1.09 | S. cerevisiae deletion strains, locus YLR268W, strain sec22, active compounds read low 1.02 | S. cerevisiae deletion strains, locus YLR320W, strain mms22, active compounds read low 0.992 | S. cerevisiae deletion strains, locus YLR330W, strain CHS5, active compounds read low 1.01 | S. cerevisiae deletion strains, locus YLR342W, strain FKS1 (second series), active compounds read low 1.06 | S. cerevisiae deletion strains, locus YLR342W, strain FKS1, active compounds read low 0.983 | S. cerevisiae deletion strains, locus YLR357W, strain rsc2, active compounds read low 0.972 | S. cerevisiae deletion strains, locus YLR370C, strain arc18, active compounds read low 0.982 | S. cerevisiae deletion strains, locus YLR371W, strain rom2, active compounds read low 1.02 | S. cerevisiae deletion strains, locus YLR384C, strain iki3, active compounds read low 0.985 | S. cerevisiae deletion strains, locus YLR418C, strain cdc73, active compounds read low 1.02 | S. cerevisiae deletion strains, locus YML016C, strain PPZ1, active compounds read low 1.01 | S. cerevisiae deletion strains, locus YML032C, strain rad52, active compounds read low 1.04 | S. cerevisiae deletion strains, locus YML120C, strain ndi1, active compounds read low 1 | S. cerevisiae deletion strains, locus YML124C, strain tub3, active compounds read low 1.02 | S. cerevisiae deletion strains, locus YMR058W, strain fet3, active compounds read low 0.997 | S. cerevisiae deletion strains, locus YMR078C, strain ctf18, active compounds read low 1.03 | S. cerevisiae deletion strains, locus YMR125W, strain sto1, active compounds read low 0.959 | S. cerevisiae deletion strains, locus YMR129W, active compounds read low 0.977 | S. cerevisiae deletion strains, locus YMR205C, strain PFK2, active compounds read low 0.955 | S. cerevisiae deletion strains, locus YMR223W, strain ubp8, active compounds read low 1.03 | S. cerevisiae deletion strains, locus YMR231W, strain pep5, active compounds read low 1 | S. cerevisiae deletion strains, locus YMR263W, strain SAP30, active compounds read low 1.01 | S. cerevisiae deletion strains, locus YMR307W, strain GAS1, active compounds read low 1.12 | S. cerevisiae deletion strains, locus YNL067W, strain RPL9B, active compounds read low 1.01 | S. cerevisiae deletion strains, locus YNL071W, strain lat1, active compounds read low 0.996 | S. cerevisiae deletion strains, locus YNL128W, strain TEP1, active compounds read low 0.998 | S. cerevisiae deletion strains, locus YNL153C, strain GIM3, active compounds read low 0.994 | S. cerevisiae deletion strains, locus YNL183C, strain NPR1, active compounds read low 0.928 | S. cerevisiae deletion strains, locus YNL209W, strain ssb2, active compounds read low 0.997 | S. cerevisiae deletion strains, locus YNL233W, strain BNI4, active compounds read low 1 | S. cerevisiae deletion strains, locus YNL248C, strain rpa49, active compounds read low 1.01 | S. cerevisiae deletion strains, locus YNL250W, strain rad50, active compounds read low 1 | S. cerevisiae deletion strains, locus YNL271C, strain bni1, active compounds read low 1.02 | S. cerevisiae deletion strains, locus YNL298W, strain CLA4, active compounds read low 1.02 | S. cerevisiae deletion strains, locus YNL307C, strain MCK1, active compounds read low 1.06 | S. cerevisiae deletion strains, locus YNL322C, strain KRE1 (second series), active compounds read low 0.989 | S. cerevisiae deletion strains, locus YNL322C, strain KRE1, active compounds read low 1.01 | S. cerevisiae deletion strains, locus YNR049C, strain mso1, active compounds read low 0.984 | S. cerevisiae deletion strains, locus YNR052C, strain pop2, active compounds read low 1.02 | S. cerevisiae deletion strains, locus YOL006C, strain TOP1, active compounds read low 1.01 | S. cerevisiae deletion strains, locus YOL012C, strain htz1 1.12 | S. cerevisiae deletion strains, locus YOL147C, strain pex11, active compounds read low 1.02 | S. cerevisiae deletion strains, locus YOR001W, strain rrp6, active compounds read low 1 | S. cerevisiae deletion strains, locus YOR061W, strain CKA2, active compounds read low 1.01 | S. cerevisiae deletion strains, locus YOR069W, strain VPS5, active compounds read low 0.999 | S. cerevisiae deletion strains, locus YOR070C, strain gyp1, active compounds read low 0.989 | S. cerevisiae deletion strains, locus YOR080W, strain dia2, active compounds read low 0.976 | S. cerevisiae deletion strains, locus YOR083W, strain WHI5, active compounds read low 1.01 | S. cerevisiae deletion strains, locus YOR106W, strain vam3, active compounds read low 1.01 | S. cerevisiae deletion strains, locus YOR136W, strain idh2, active compounds read low 1.03 | S. cerevisiae deletion strains, locus YOR144C, strain elg1, active compounds read low 1.03 | S. cerevisiae deletion strains, locus YOR184W, strain ser1, active compounds read low 1.06 | S. cerevisiae deletion strains, locus YOR231W, strain MKK1, active compounds read low 0.954 | S. cerevisiae deletion strains, locus YOR265W, strain rbl2, active compounds read low 0.995 | S. cerevisiae deletion strains, locus YOR270C, strain vph1, active compounds read low 1.01 | S. cerevisiae deletion strains, locus YOR290C, strain snf2, active compounds read low 0.995 | S. cerevisiae deletion strains, locus YOR316C, strain cot1, active compounds read low 1.02 | S. cerevisiae deletion strains, locus YPL051W, strain arl3, active compounds read low 0.996 | S. cerevisiae deletion strains, locus YPL055C, strain LGE1, active compounds read low 1.01 | S. cerevisiae deletion strains, locus YPL078C, strain atp4, active compounds read low 1.01 | S. cerevisiae deletion strains, locus YPL106C, strain sse1, active compounds read low 0.987 | S. cerevisiae deletion strains, locus YPL240C, strain hsp82, active compounds read low 1.02 | S. cerevisiae deletion strains, locus YPL241C, strain CIN2, active compounds read low 1.01 | S. cerevisiae deletion strains, locus YPL256C, strain CLN2, active compounds read low 0.975 | S. cerevisiae deletion strains, locus YPR119W, strain clb2, active compounds read low 1.02 | S. cerevisiae deletion strains, locus YPR141C, strain kar3, active compounds read low 1.03 | S. cerevisiae deletion strains, locus YPR163C, strain tif3, active compounds read low 1.02 | S. cerevisiae deletion strains, locus YPR167C, strain met16, active compounds read low 1.02 | S. cerevisiae deletion strains, strain wtn01, active compounds read low 1.01 | S. cerevisiae strains, strain wild type, active compounds read low 1.01
